Consider 31 compounds from PubChem BioAssay AID1240 (Sanford-Burnham Center for Chemical Genomics, 2008).

Structures are written as SMILES. About 800 (1.6%) of roughly 50,000 compounds showed an effect of 50% or more. The full list was thinned out, with strong results kept by preference.

Bcl-2-like protein 10 (Homo sapiens), sequence (Q9HD36 whole entry, looked up): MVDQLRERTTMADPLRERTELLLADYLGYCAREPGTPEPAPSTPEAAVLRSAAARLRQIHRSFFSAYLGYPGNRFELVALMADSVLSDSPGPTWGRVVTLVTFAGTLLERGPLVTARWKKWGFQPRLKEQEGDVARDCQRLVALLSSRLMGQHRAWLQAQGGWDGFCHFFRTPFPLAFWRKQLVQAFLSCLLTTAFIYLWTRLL

The assay addresses Bcl-2-like protein 10 (Homo sapiens) (UniProt Q9HD36). Description: Phenotype converters, Bcl-B/TR3 peptide binding displacement, primary biochemical FP (AID 1240).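 Note: 0% = Bcl-B with tracer peptide and DMSO and 100% = tracer peptide lacking Bcl-B.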 The settings on record: GST-Bcl-B / FITC-TR3 peptide fluorescence polarization; stronger effect = higher value; compound at 3.75 mg/L. For orientation: Fluorescence polarisation rises when a labelled molecule tumbles more slowly, as on binding a larger partner.
As for `CSc1ccccc1NC(=O)CC1Nc2cc(C)c(C)cc2NC1=O` (stereo unspecified), the displacement was -41.6%.
For the compound `Cc1n[nH]c(C)c1Sc1ccccc1N=Cc1cc([N+](=O)[O-])ccc1O`, the displacement amounted to 3.6%.
As for `Cc1cccc(N2C(=O)c3cccc4c(N5CCCCC5)ccc(c34)C2=O)c1`, the displacement was 15.5%.
The result for `Cc1c(Cl)cccc1N=Cc1ccc[nH]1` reads 11.3%; that for `COc1ccc(/C=C/C(=O)NCCc2c[nH]c3ccccc23)cc1OC`, -5%; that for `O=C1OC(c2cccc(F)c2)=N/C1=C\c1ccc(F)cc1`, -2.2%.
Then `COc1cc(/C=C2\C=C(c3ccc(C)cc3)OC2=O)ccc1OC(C)=O`, with 59.2%; and `COc1ccc(C2=C/C(=C/c3ccc(OC)c(Br)c3)C(=O)O2)cc1`, with 11%.
As to `CCOC(=O)C1=CN(c2ccc(F)cc2)C=C(C(=O)OCC)C1c1cc(OC)c(OC)c(OC)c1`, the displacement is -2.3%.
Turning to `O=C(Nc1ccc(NC(=O)c2cccc(Br)c2)cc1)c1ccccc1`, the displacement was 0%.
Then `Cc1ccccc1-c1nc2ccccc2c(=O)n1/N=C/c1ccc([N+](=O)[O-])cc1`, with 12.8%; and `CC(C)(C)C1(O)CC(C(F)(F)F)=NN1C(=O)COc1ccccc1` (stereo unspecified), with -7.4%; and `COc1ccc(-n2nc3cc(C)c(NC(=O)c4ccc(Br)o4)cc3n2)cc1`, with 117%.
With `CCN(CC)c1ccc(/C=C2/C(=O)NN(c3cccc(Cl)c3)C2=O)c(O)c1`, the displacement is 1.9%.
The result for `COc1cc(C=NN2CCN(Cc3ccc(C)cc3C)CC2)cc(Br)c1O` reads 10.3%.
The result for `Cc1cc(/C=C2/SC(=O)NC2=O)c(C)n1-c1cccnc1` reads 0.8%.
For the compound `O=C(Nc1ccc2c(c1)Cc1ccccc1-2)c1ccncc1`, the displacement was -3.2%.
The result for `N#C/C(=C/c1ccco1)c1nc(-c2cc3ccccc3oc2=O)cs1` reads -1.2%.
Then `CC1CN(C(=O)c2cccs2)CC(C)O1` (stereo unspecified), with 3.3%; and `COC(=O)c1c(NC(=O)Nc2ccc(Cl)c(Cl)c2)sc2c1CCC2`, with 11.8%; and `CCCC1=NN2C(=N)/C(=C/c3ccc(-c4ccc(F)cc4)o3)C(=O)N=C2S1`, with 135%.
In the case of `CC(=O)Oc1ccccc1/C=C1\C=C(c2ccc(Cl)cc2)OC1=O`, the displacement was 108%.
Then `CCOC(=O)C1=C(C)N=c2s/c(=C\c3ccccn3)c(=O)n2C1c1ccc(OC)c(OC)c1` (stereo unspecified), with 42.1%; and `COc1cc(/C=C(\C#N)c2nc3ccccc3[nH]2)c(Br)cc1O`, with -96.8%.
The result for `CCOC(=O)c1ccc(NC(=O)CC)cc1` reads 4.7%; that for `COc1ccccc1CC(=O)NCc1ccco1`, 10.3%.
Consider `CCc1ccccc1N1C(=O)CC(Sc2nc(C)cc(C)n2)C1=O` (stereo unspecified), for which the displacement is 10.8%.
Consider `CCOC(=O)C1=C(C)N=c2s/c(=C\c3ccc(C)o3)c(=O)n2C1c1cccc(OC)c1` (stereo unspecified), for which the displacement stood at 73.3%.
Then `COc1ccc(Cc2nnc(NC(=O)Nc3ccccc3)s2)cc1`, with 11.9%; and `COc1ccc(-c2c(C#N)c(N)nc3c2CCCCC3)cc1OC`, with -2.3%.
In the case of `COc1ccc(/C=C2/C=C(c3ccccc3)OC2=O)cc1`, the displacement is -15.2%.
